Here are results for 14 targets from the supplement of paper PMC10849652.

What all share (test): log2 fold change, soluble protein after heating vs DMSO (PISA); higher = thermal stabilisation; K562 lysate, 10 uM; active = over 0.2 and 3.5 SD of the protein, either way, in both replicates (recomputed)
Compound in one test: Cc1cn(-c2cc(NC(=O)c3ccc(C)c(Nc4nccc(-c5cccnc5)n4)c3)cc(C(F)(F)F)c2)cn1 [nilotinib]
A digest of the protocol:
(§1)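 Values give the log-two fold change in thermal stability against solvent controls, from duplicates. Crude K562 extract at 1 mg/mL protein, made by dounce homogenisation in PBS pH 7.4 with 1 mM MgCl2, was treated with 10 μM compound for 30 min. After 3 min heating across 48°C-58°C, aliquots were pooled, adjusted to 0.5% NP-40 at 4°C and centrifuged at 21,000xg for 90 min. The supernatant was measured by TMTpro 16plex LC-MS/MS with channel sums equalised.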

Compound in test [1]: Cc1nc(Nc2n[nH]c3c2CN(C(=O)N[C@H](CN(C)C)c2ccccc2)C3(C)C)c2sccc2n1
A digest of the protocol: as §1

Compound in the next test: Cc1nc(Nc2ncc(C(=O)Nc3c(C)cccc3Cl)s2)cc(N2CCN(CCO)CC2)n1 [dasatinib]
A digest of the protocol:
as §1

Compound in test [2]: Cc1ncc(-c2ccnc(Nc3ccc(S(C)(=O)=O)cc3)n2)n1C(C)C
A digest of the protocol:
as §1

Compound in test [3]: Cn1cc(-c2ccc3c(c2)CCN3C(=O)Cc2cccc(C(F)(F)F)c2)c2c(N)ncnc21
A digest of the protocol:
as §1

Compound in a further test: Cn1cc(CNCC2CCN(c3ncc(C(=O)NO)cn3)CC2)c2ccccc21 [quisinostat]
A digest of the protocol: as §1

Compound in the next test: Cn1cncc1[C@@](N)(c1ccc(Cl)cc1)c1ccc2c(c1)c(-c1cccc(Cl)c1)cc(=O)n2C [tipifarnib]
A digest of the protocol:
as §1

Compound in test [4]: NC(=O)Nc1cc(-c2cccc(F)c2)sc1C(=O)N[C@H]1CCCNC1
A digest of the protocol: as §1

Compound in test [5]: NC(=O)c1cnc(N[C@@H]2CCCC[C@@H]2N)nc1Nc1cccc(-n2nccn2)c1
A digest of the protocol:
as §1

Compound in test [6]: NC1(c2ccc(-c3nc4ccn5c(=O)[nH]nc5c4cc3-c3ccccc3)cc2)CCC1
A digest of the protocol: as §1

Of roughly 8,800 targets only a part is listed; those with a hit were picked by preference. About 0.5% of all pairs of compound and target were hits. A number with no mark means an inactive call.

Chain of UniProt P0C869 (P0C869 whole entry, looked up): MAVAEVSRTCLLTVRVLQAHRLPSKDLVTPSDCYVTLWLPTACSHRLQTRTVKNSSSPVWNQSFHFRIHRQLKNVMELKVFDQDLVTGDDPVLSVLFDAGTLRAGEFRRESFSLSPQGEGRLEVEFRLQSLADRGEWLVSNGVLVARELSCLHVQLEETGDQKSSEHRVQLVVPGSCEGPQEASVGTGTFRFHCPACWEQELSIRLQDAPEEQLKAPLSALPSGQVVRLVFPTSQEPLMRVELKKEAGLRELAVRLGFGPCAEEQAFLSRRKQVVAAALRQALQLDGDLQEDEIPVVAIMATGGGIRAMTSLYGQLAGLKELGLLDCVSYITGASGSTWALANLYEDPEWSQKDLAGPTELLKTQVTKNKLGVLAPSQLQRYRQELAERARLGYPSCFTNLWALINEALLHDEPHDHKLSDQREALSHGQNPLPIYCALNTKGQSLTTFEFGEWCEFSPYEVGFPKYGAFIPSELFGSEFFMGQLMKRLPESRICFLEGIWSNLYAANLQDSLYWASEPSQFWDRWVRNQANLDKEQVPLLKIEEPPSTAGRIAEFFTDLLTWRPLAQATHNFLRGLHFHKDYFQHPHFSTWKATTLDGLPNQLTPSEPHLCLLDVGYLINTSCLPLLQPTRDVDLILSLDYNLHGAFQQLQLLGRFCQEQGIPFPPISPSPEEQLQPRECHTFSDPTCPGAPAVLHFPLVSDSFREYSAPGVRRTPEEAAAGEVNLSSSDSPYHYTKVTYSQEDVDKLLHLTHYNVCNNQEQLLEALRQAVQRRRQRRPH
Chain of UniProt Q9NVU0 (Q9NVU0 whole entry, looked up): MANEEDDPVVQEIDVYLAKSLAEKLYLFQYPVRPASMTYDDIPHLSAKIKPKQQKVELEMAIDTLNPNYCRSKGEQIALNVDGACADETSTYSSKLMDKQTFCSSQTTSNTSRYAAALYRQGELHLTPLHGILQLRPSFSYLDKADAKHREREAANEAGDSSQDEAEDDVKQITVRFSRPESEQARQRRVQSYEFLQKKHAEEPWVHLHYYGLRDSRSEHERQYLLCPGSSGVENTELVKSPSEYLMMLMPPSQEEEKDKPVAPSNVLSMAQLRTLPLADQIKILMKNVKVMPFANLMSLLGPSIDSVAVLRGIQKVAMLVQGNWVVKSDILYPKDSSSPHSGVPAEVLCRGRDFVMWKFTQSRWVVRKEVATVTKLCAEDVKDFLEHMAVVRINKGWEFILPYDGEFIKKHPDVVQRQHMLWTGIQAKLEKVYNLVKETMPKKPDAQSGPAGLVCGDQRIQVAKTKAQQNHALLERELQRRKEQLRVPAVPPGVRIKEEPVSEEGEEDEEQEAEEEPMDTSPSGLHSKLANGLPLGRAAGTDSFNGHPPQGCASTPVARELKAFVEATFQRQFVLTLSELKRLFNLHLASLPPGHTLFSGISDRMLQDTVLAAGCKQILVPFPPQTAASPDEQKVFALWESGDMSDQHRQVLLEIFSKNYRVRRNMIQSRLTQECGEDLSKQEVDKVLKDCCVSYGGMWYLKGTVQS
Chain of UniProt Q9NR22 (Q9NR22 whole entry, looked up): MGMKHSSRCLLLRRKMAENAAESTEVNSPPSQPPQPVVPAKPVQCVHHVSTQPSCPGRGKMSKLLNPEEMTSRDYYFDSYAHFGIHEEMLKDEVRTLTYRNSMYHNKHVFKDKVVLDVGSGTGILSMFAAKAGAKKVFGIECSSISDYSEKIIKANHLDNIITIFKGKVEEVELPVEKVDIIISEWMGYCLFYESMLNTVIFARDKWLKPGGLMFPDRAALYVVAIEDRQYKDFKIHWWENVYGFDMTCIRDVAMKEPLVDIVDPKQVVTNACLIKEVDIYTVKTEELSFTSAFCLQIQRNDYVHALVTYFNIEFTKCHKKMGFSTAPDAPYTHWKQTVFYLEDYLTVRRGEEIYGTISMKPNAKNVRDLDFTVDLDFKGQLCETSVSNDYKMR
Chain of UniProt Q9P215 (Q9P215 whole entry, looked up): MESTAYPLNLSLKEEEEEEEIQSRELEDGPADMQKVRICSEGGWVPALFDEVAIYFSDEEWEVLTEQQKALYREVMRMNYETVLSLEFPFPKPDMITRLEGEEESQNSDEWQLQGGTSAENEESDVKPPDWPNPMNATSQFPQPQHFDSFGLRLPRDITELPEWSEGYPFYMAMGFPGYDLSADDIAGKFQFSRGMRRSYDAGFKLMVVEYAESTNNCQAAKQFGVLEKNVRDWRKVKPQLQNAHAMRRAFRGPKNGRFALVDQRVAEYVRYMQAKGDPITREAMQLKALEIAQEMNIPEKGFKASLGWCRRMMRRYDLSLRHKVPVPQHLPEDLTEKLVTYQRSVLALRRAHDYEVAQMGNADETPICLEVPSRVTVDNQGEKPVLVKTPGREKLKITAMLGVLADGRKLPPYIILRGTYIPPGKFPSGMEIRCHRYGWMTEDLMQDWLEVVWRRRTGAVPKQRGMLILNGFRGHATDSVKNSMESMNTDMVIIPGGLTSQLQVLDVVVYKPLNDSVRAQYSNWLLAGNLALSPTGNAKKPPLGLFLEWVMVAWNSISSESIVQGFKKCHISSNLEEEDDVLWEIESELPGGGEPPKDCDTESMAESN
Chain of UniProt Q8N8N7 (Q8N8N7 whole entry, looked up): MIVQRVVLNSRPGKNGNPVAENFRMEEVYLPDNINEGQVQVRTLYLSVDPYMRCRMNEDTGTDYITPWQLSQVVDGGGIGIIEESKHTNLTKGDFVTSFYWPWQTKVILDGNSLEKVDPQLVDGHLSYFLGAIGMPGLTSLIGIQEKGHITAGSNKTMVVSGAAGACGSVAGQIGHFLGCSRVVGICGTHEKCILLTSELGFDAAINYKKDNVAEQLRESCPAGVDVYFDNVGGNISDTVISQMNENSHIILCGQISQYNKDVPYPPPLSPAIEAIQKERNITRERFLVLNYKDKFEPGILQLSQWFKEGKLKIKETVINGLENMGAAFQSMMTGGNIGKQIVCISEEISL
Chain of UniProt Q9H0N5 (Q9H0N5 whole entry, looked up): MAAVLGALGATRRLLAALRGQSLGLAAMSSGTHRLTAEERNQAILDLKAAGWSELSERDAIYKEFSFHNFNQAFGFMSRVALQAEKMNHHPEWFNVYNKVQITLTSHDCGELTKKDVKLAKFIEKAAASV
Chain of UniProt P53350 (P53350 whole entry, looked up): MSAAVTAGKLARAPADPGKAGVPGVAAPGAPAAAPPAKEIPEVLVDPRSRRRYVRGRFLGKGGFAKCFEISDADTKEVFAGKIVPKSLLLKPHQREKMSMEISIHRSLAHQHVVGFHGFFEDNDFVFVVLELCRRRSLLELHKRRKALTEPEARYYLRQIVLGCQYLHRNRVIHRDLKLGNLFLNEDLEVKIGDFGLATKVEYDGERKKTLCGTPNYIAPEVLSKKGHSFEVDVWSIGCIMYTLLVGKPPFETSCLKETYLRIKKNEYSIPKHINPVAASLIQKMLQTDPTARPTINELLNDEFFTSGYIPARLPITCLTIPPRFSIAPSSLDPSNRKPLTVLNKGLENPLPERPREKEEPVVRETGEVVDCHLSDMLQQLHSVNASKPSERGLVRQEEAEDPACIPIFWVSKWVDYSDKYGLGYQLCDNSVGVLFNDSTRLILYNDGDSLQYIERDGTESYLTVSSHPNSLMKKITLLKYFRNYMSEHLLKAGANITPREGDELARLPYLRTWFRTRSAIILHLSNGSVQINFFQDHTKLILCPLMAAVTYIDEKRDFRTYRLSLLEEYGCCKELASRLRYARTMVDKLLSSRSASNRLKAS
Chain of UniProt Q9BSG0 (Q9BSG0 whole entry, looked up): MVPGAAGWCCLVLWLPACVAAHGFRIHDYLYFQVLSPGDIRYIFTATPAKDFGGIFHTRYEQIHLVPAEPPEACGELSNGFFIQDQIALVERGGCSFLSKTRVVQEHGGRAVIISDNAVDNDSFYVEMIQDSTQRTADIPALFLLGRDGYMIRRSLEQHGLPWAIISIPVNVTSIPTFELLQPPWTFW
Chain of UniProt Q13442 (Q13442 whole entry, looked up): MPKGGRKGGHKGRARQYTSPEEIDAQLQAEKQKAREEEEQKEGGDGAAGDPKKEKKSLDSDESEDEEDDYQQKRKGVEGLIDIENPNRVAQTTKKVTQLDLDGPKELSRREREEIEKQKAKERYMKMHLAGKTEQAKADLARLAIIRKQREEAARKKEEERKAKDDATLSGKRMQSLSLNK

As for PLK1 (UniProt P53350), the log2 fold change with nilotinib is 0.014; in test [1] it was -0.073; with dasatinib, -0.004; in test [2] it was 0.008; in test [3] it was -0.015; in the test with quisinostat it was -0.021. Besides, the log2 fold change in the test with tipifarnib was 0.032; in test [4], -0.193; in test [5], -0.043; in test [6], 0.01.

For the target PCBD2 (UniProt Q9H0N5), the log2 fold change is 0.01 with nilotinib; -0.045 in test [1]; 0.011 with dasatinib; -0.063 in test [2]; 0.051 in [3]; -0.08 with quisinostat. Also, the log2 fold change in the test with tipifarnib is -0.101; in test [4], 0.033; in [5], 0.069; in [6], -0.066.

With PTGR2 (UniProt Q8N8N7), the log2 fold change was 0.024 in the test with nilotinib; -0.044 in [1]; 0.012 with dasatinib; 0.025 in test [2]; 0.024 in test [3]; -0.008 with quisinostat. Besides, the log2 fold change with tipifarnib was 0.034; in [4], -0.011; in test [5], -0.002; in test [6], 0.011.

For the target PICALM (UniProt H0YEH1), the log2 fold change with nilotinib is -0.023; in test [1], -0.012; in the test with dasatinib, -0.039; in [2], -0.007; in [3], -0.005; in the test with quisinostat, -0.095. Besides, the log2 fold change in the test with tipifarnib was 0.019; in test [4] it was 0.166; in test [5], -0.021; in [6], -0.042.

For the target PRADC1 (UniProt Q9BSG0), the log2 fold change was 0.1 in the test with nilotinib; -0.1 in test [1]; 0.019 in the test with dasatinib; -0.047 in test [2]; 0.053 in test [3]; -0.007 with quisinostat. The log2 fold change in the test with tipifarnib is 0.296; in [4] it was -0.031; in test [5], -0.016; in test [6], 0.013.

PDAP1 (UniProt Q13442): the log2 fold change in the test with nilotinib is 0; in test [1] it was 0.002; in the test with dasatinib, 0.066; in test [2] it was -0.01; in test [3], -0.009; with quisinostat it was 0.013. For the same target, the log2 fold change with tipifarnib was 0.044; in test [4], 0.017; in test [5], -0.016; in test [6], -0.032.

For PWP1 (UniProt Q13610), the log2 fold change is -0.016 in the test with nilotinib; 0.009 in test [1]; 0.065 with dasatinib; 0.005 in test [2]; 0.048 in [3]; 0.068 with quisinostat. Moreover, the log2 fold change with tipifarnib is 0.017; in test [4] it was -0.005; in test [5], -0.003; in [6] it was 0.036.

With POGK (UniProt Q9P215), the log2 fold change in the test with nilotinib was -0.04; in test [1] it was 0.005; with dasatinib it was -0.068; in test [2] it was -0.001; in test [3] it was -0.023; with quisinostat, -0.086. Moreover, the log2 fold change was 0.007 in the test with tipifarnib, 0.108 in test [4], 0.008 in test [5] and -0.006 in test [6].

POLR2B (UniProt P30876): the log2 fold change with nilotinib was -0.027; in [1] it was 0.01; with dasatinib it was -0.065; in test [2], 0.004; in [3], 0.003; with quisinostat, -0.057. Besides, the log2 fold change with tipifarnib is -0.012; in test [4] it was 0.027; in [5] it was -0.004; in test [6], -0.03.

PLA2G4B isoform 6 (UniProt P0C869): the log2 fold change with nilotinib is -0.177; in [1], 0.259; with dasatinib, -0.1; in test [2] it was -0.326; in test [3] it was -0.047; with quisinostat it was -0.671 (active). For the same target, the log2 fold change with tipifarnib is 0.022; in test [4], 0.158; in test [5], 0.006; in test [6], -0.073.

As for PI4KA (UniProt P42356), the log2 fold change with nilotinib was -0.025; in test [1] it was 0.055; with dasatinib, -0.098; in test [2], 0.015; in test [3], 0.043; with quisinostat, -0.076. For the same target, the log2 fold change was -0.031 with tipifarnib, 0.041 in test [4], 0.003 in test [5] and 0.019 in test [6].

Regarding PRMT8 (UniProt Q9NR22), the log2 fold change in the test with nilotinib was 0.007; in test [1], -0.021; with dasatinib, -0.039; in test [2], -0.01; in test [3], -0.023; in the test with quisinostat, -0.057. The log2 fold change with tipifarnib is 0.036; in test [4] it was 0.034; in test [5], -0.023; in [6], -0.056.

In the case of PRKACA (UniProt P17612), the log2 fold change in the test with nilotinib was -0.055; in [1], 0.638 (active); with dasatinib, 0.07; in test [2] it was 0.068; in test [3] it was 0.049; with quisinostat, 0.097. Further, the log2 fold change with tipifarnib is -0.083; in test [4] it was 0.637 (active); in test [5], 0.273; in test [6] it was -0.038.

In the case of POLR3E (UniProt Q9NVU0), the log2 fold change with nilotinib was 0.017; in test [1], -0.054; in the test with dasatinib it was -0.035; in [2], -0.018; in test [3], 0.018; in the test with quisinostat, -0.023. Also, the log2 fold change is 0.04 in the test with tipifarnib, 0.037 in test [4], 0.009 in [5] and -0.001 in test [6].
